# Results: PubChem BioAssay AID618 (Sanford-Burnham Center for Chemical Genomics, 2007)
# Hit rate of the full screen: of about 87,000 compounds, about 540 (0.62%) were called active. Where a call stands in place of a potency, no number is given. How the calls were made is not given here. For the sample, actives were picked, then their nearest neighbours and some compounds at random. Potency and affinity values are given separately.
# Assay: MT1-MMP gene expression reporter suppression – cell-based, luciferase reporter, luminescence (AID 618);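 further: actives suppress MT1-MMP promoter-driven transcription so potencies describe inhibitors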
# Conditions: MT1-MMP promoter luciferase reporter cells
row,Structure (SMILES),outcome
1,CCCn1nnc(NC(=O)c2cccc(Cl)c2)n1,inactive
2,O=C(O)CSc1nnc(-c2ccc3c(c2)OCO3)o1,inactive
3,COCc1nnc(NC(=O)c2cc(Cl)ccc2OC)s1,inactive
4,Oc1c(C(Nc2nc3ccccc3s2)c2ccco2)ccc2cccnc12 (stereo not drawn),inactive
5,O=C(Cn1nnc(-c2ccc(Cl)cc2)n1)NC1CCN(Cc2ccccc2)CC1,inactive
6,N#Cc1c(NC(=O)CSc2nc(N)cc(=O)[nH]2)sc2c1CCCCCC2,inactive
7,COC(=O)c1ccc2c(c1)C(C)(C)C(/C=C/c1ccc(OC)c(OC)c1OC)=[N+]2C,active
8,CCC(C)NCC(=O)Nc1ccc(-c2nc3cc(NC(=O)CNC(C)CC)ccc3o2)cc1 (stereo not drawn),inactive
9,COc1ccc(NC(=O)c2cccs2)cc1,inactive
10,CCOc1ccccc1C(=O)Nc1nnc(CC)s1,inactive
11,Cc1oc(-c2ccccc2)cc1C(N)=O,inactive
12,O=C(C1CCCN(Cc2ccccc2Br)C1)N1CCCCC1 (stereo not drawn),inactive
13,COC(=O)CCn1nnc(-c2ccc(C)cc2)n1,inactive
14,COC(=O)CSc1nnc(Cc2ccccc2)n1-c1ccc(C)cc1,inactive
15,CCn1cc(C(=O)N2CCc3ccccc3C2)c(=O)c2cc(S(=O)(=O)N3CCCCC3)ccc21,inactive
16,O=C(CCC(=O)c1cccs1)NC(c1ccccc1)c1ccccc1,inactive
17,Cc1cccc(C)c1NC(=O)Cn1c(CN2CCCCC2)nc2ccccc2c1=O,inactive
18,Cc1ccccc1-c1nc2cc(N)ccc2o1,inactive
19,COc1ccc(N/N=C(\C=N\O)C(=O)c2ccc(OC)cc2)cc1,active
20,N#Cc1c(/N=C/c2cccs2)sc2c1CCC2,inactive

row,Structure (SMILES),outcome
1,O=C(Nc1ncc(Cc2ccccc2)s1)C1COc2ccccc2O1 (stereo not drawn),inactive
2,COc1ccc(C(=O)Nn2cnnc2)c(OC)c1,inactive
3,CCN(CC)C(=O)CSc1nnc(-c2ccccn2)n1-c1ccc(C)c(C)c1,inactive
4,c1ccc(Cn2nnc3c(N4CCOCC4)ncnc32)cc1,inactive
5,CC(C)Nc1ncnc2c1cnn2-c1ccccc1,inactive
6,O=C(c1ccc(S(=O)(=O)Nc2ccccc2)cc1)N1CCOCC1,inactive
7,COCCn1c(C)cc(C(=O)CSc2ncn[nH]2)c1C,inactive
8,Cc1c(C(=O)OC2CCC(C)CC2)[nH]c2c1C(=O)CCC2 (stereo not drawn),inactive
9,CC1=NC(=O)C(N=Nc2cccc(O)c2)N1c1ccccc1 (stereo not drawn),inactive
10,c1ccc(-n2ncc3c(N4CCN(c5ccccn5)CC4)nc(N4CCCCC4)nc32)cc1,inactive
11,COc1cccc(C(=O)Nc2ccccc2)c1,inactive
12,Cc1nn2c(C(F)(F)F)cc(-c3ccc(Cl)cc3)nc2c1C(=O)N1CCOCC1,inactive
13,O=C(CSc1nnc(COc2ccc(Cl)cc2)o1)N1CCN(c2ccccc2)CC1,inactive
14,Cc1ccc(Oc2cc(-n3nc(C)cc3C)ncn2)cc1,inactive
15,NCc1ccc(-c2nc3ccccc3o2)cc1,inactive
16,Nc1cc(=O)[nH]c(SCc2nc3ccccc3n2Cc2ccccc2)n1,inactive
17,CCOC(=O)CNC(=O)c1cc(-c2ccc3c(c2)OCCO3)oc1C,inactive
18,Cc1oc2c(c1C(=O)Nc1cccc(C(=O)O)c1)CCCC2,inactive
19,Cc1ccc(S(=O)(=O)n2nc(-c3ccc(Cl)cc3)nc2NCc2ccco2)cc1,inactive
20,O=C(Nc1ccc(N2CCOCC2)cc1)c1cnsn1,active

row,Structure (SMILES),outcome
1,COc1cc2c(cc1OC)C1C/C(=N\O)C(CC(C)C)CN1CC2 (stereo not drawn),inactive
2,CCOC(=O)c1sc(Nc2ccc(C)cc2C)nc1C,inactive
3,CC(=O)Nc1ccc(S(=O)(=O)N2CCC(c3nc4ccc(C)cc4[nH]3)CC2)cc1,inactive
4,COc1ccc(C(=O)Nc2nc3ccccc3[nH]2)cc1OC,inactive
5,COc1cc(/C=N/O)ccc1OCc1ccc(C(=O)O)cc1,active
6,CC(Oc1ccc(C(=O)NCCc2ccccc2)cc1)C(=O)O (stereo not drawn),inactive
7,c1ccc(-c2noc(-c3cccc4ccccc34)n2)cc1,inactive
8,Cc1cc(C(=O)COC(=O)C2COc3ccccc3O2)c(C)n1CC1CCCO1 (stereo not drawn),inactive
9,Nc1nnnn1/N=C/c1cccc(OCc2ccccc2Cl)c1,inactive
10,O=c1c2c(nc3cc(-c4ccccc4)[nH]n13)CCC2,inactive
11,COc1cccc(-c2cc(C(F)(F)F)n3nc(N)nc3n2)c1,inactive
12,O=C(CSCc1c(Cl)cccc1Cl)Nc1nccs1,inactive
13,CCC1=C/C(=C/N(C)c2ccccc2)C(=O)S1,inactive
14,O=C(Nc1ccc(-c2nc3ccccc3o2)cc1)C1CCCO1 (stereo not drawn),active
15,CCOc1ccc(NC(=O)c2ccncc2)cc1,inactive
16,COc1ccc(OC)c(C(C)NC=O)c1 (stereo not drawn),inactive
17,c1ccc(-c2noc(-c3ccc4c(c3)OCO4)n2)nc1,active
18,O=C(Nc1ccc(N2CCN(C(=O)c3ccco3)CC2)cc1)c1cccc(F)c1,inactive
